According to PubChem BioAssay:
Where “and” joins values, the source holds several entries; their conditions need not be identical. Equal values may be shown once. Records with an inconclusive call do not appear. A structure can be active in one record and inactive in another. Calls of active or inactive are those of the source.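 Rule for the calls, unless noted: active = compounds whose cell count with miR-34 switched on is under 0.7 times the count with it off; inactive = the rest.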

Experiments:
[1] = SU-DIPG-XXV glioma cell viability, MIPE5.0 library, qHTS (AID 1347068; cut-off not given, nearly all actives have IC50 up to about 30 µM)
[2] = survival rescue of mitochondrial mutant cells in low glucose, primary screen, MELAS cybrids, Rieske KO mouse fibroblasts, CellTiter-Glo (AID 1508586;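 active = mean z-score across replicates of 1.96 or higher in either the MELAS or the Rieske mutant cell line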;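 note: z relative to plate mean and SD of compound and empty wells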)
[3] = biological target: NAD(+) hydrolase SARM1 (Homo sapiens) (UniProt Q6SZW1); assay: SARM1 TIR NADase inhibitors, cell lysate, NAD-Glo luminescence (AID 1508614;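 active = compound whose remaining NAD level is above about 45 nM, limit read from the data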;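 note: higher remaining NAD means stronger inhibition of SARM1 NADase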); settings: SAM-TIR HEK293T lysate NADase, at 1 µM, stronger effect = higher value
[4] = viability rescue of complex I mutant cybrids, primary screen, cell-based, galactose medium, ATP luminescence (AID 1645843;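 active = z-score of at least 1.8 in each of two replicates, scored against plate mean and spread of sample wells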;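 note: positive z means more ATP and so rescue of galactose-driven cybrid death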); settings: complex I mutant cybrid cells, 72 h, stronger effect = higher value
[5] = sensitizers of A549 cells to miR-34 induction, primary screen, imaging, A549 dox-inducible miR-34, nuclei and caspase counts (AID 1347080); settings: A549 miR-34 inducible, Hoechst nuclei count, 48 h
[6] = phospholipid biosynthesis inhibitors in animal cells, primary screen, cell-based, LOPAC library, screen 4 (AID 1347384; call rule not given here); settings: phospholipid biosynthesis inhibition screen, at 10 µM
[7] = biological target: Mitogen-activated protein kinase 7 (Homo sapiens) (UniProt Q13164); assay: ERK5 transactivation activators in reporter cells, primary screen, cell-based, HTS (AID 1508626;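 active = luciferase signal above three times the same-plate solvent-only control wells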;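 note: luciferase driven by Gal4-ERK5 fusion binding five Gal4 sites before minimal TATA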); settings: HeLa Gal4-ERK5 transactivation, 18 h, at 5 µM, stronger effect = higher value
[8] = inhibitors of Cryptococcus chitosan production, flow cytometry, Cibacron Brilliant Red staining (AID 1347148; call rule not given here;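 note: compound exposure lasted three days at 37 degrees C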); settings: Cryptococcus neoformans chitosan, stronger effect = lower value; at 10 µM unless noted
[9] = SU-DIPG-VI glioma cell viability, MIPE4.0 library, CellTiter-Glo luminescence, qHTS (AID 1347066; cut-off not given, nearly all actives have AC50 up to about 30 µM;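 note: cells exposed to compound for 48 hours before readout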); settings: CellTiter-Glo ATP luminescence
[10] = JHH-DIPG-1 glioma cell viability, MIPE5.0 library, CellTiter-Glo luminescence, qHTS (AID 1347067; cut-off not given, nearly all actives have AC50 up to about 26 µM;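 note: cells exposed to compound for 48 hours before readout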); settings: JHH-DIPG-1 glioma viability, CellTiter-Glo ATP luminescence
[11] = MELAS cybrid survival, CellTiter-Glo 48 h, stronger effect = higher value
[12] = Rieske KO mouse fibroblast survival, CellTiter-Glo 72 h
[13] = stronger effect = lower value, cell number ratio, induced over uninduced
[14] = measured here: relative caspase fold change +Dox/-Dox
[15] = measured here: total cells with miR-34 induction, stronger effect = lower value
[16] = measured here: total cells without miR-34 induction

Sequence of NAD(+) hydrolase SARM1 (Homo sapiens) (Q6SZW1 whole entry, looked up): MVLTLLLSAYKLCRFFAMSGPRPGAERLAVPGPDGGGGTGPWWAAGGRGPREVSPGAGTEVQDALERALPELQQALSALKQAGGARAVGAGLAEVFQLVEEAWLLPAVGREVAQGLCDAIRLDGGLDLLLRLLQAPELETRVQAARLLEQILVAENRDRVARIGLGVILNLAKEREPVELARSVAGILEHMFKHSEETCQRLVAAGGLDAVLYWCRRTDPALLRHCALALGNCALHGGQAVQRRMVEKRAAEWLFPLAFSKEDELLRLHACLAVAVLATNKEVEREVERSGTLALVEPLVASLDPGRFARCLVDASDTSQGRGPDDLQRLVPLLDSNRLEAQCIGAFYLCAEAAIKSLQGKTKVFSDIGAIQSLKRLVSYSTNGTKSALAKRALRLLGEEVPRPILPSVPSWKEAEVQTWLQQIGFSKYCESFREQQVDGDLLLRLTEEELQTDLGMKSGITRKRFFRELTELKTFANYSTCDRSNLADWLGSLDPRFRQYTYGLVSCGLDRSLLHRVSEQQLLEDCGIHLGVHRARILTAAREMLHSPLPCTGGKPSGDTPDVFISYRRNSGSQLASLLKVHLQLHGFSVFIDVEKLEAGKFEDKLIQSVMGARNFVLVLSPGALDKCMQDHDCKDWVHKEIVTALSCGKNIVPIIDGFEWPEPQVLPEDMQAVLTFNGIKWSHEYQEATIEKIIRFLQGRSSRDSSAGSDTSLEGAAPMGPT
Sequence of Mitogen-activated protein kinase 7 (Homo sapiens) (Q13164 whole entry, looked up, the tested form may be a part): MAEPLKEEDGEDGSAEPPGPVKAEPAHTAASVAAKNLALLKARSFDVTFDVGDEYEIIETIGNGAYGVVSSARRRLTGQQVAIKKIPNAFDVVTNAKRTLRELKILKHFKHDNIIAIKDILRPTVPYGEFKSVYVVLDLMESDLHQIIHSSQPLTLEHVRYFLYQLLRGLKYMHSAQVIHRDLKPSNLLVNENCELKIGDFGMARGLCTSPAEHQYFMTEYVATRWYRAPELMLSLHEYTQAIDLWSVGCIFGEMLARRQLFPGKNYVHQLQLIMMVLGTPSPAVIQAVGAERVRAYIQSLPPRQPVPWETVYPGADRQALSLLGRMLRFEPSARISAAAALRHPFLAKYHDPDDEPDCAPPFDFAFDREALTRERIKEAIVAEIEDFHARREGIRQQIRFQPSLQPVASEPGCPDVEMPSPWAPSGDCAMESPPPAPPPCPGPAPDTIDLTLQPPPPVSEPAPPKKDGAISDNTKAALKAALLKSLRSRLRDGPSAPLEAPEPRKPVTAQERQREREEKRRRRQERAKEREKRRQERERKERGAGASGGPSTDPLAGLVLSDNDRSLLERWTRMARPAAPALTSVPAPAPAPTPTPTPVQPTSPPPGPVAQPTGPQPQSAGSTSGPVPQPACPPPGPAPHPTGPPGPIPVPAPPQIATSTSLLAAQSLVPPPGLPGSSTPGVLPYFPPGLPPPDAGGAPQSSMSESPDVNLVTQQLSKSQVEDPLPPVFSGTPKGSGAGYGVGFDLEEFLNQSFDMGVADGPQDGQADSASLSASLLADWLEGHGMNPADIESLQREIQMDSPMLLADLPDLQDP

COc1ccc(CC2c3cc(OC)c(OC)cc3CC[N+]2(C)CCC(=O)OCCCCCOC(=O)CC[N+]2(C)CCc3cc(OC)c(OC)cc3C2Cc2ccc(OC)c(OC)c2)cc1OC (configuration not stated)
outcome [1]: inactive | z-score [2, 11]: -0.594 (inactive) and -1.25 (inactive) and -0.066 (inactive) | z-score [2, 12]: -0.336 and -0.215 and -0.301 | remaining NAD [3]: 10 nM (inactive) | z-score [4]: -0.89 (inactive) and 0.01 (inactive)

CN1Cc2c(N)cccc2C(c2ccccc2)C1 (configuration not stated)
fold change [5, 13]: 1.2 (inactive) and 0.943 (inactive) and 0.87 (inactive) | fold change [5, 14]: 1.05 and 0.932 and 4.35 | cell count [5, 15]: 9850 and 8420 and 10600 | cell count [5, 16]: 8240 and 8920 and 12100 | outcome [6]: inactive | z-score [2, 11]: 0.549 (inactive) | z-score [2, 12]: 0.0395 | remaining NAD [3]: 17 nM (inactive) | luciferase signal [7]: 88 AU (inactive) | z-score [4]: -0.015 (inactive)

O=C(O)CN1C(=O)c2cccc3cccc(c23)C1=O
fold change [5, 13]: 0.898 (inactive) and 0.959 (inactive) and 0.946 (inactive) | fold change [5, 14]: 1.04 and 0.818 and 2.08 | cell count [5, 15]: 5450 and 8540 and 11100 | cell count [5, 16]: 6060 and 8900 and 11700 | fold fluorescence [8]: 3.97 [at 195.9 µM] (inactive) | remaining NAD [3]: 13 nM (inactive) | luciferase signal [7]: 44 AU (inactive) | z-score [4]: 0.415 (inactive)

CNS(=O)(=O)Cc1ccc2[nH]cc(CCN(C)C)c2c1
outcome [9]: inactive | z-score [2, 11]: -0.261 (inactive) and 0.654 (inactive) and -0.798 (inactive) | z-score [2, 12]: -0.042 and 0.351 and -0.245 | remaining NAD [3]: 10 nM (inactive) | z-score [4]: 0.385 (inactive) and 0.365 (inactive) and 0.755 (inactive)

NCCS
fold change [5, 13]: 1.1 (inactive) and 0.868 (inactive) and 0.893 (inactive) | fold change [5, 14]: 0.51 and 1.42 and 2.94 | cell count [5, 15]: 11000 and 8060 and 11500 | cell count [5, 16]: 9990 and 9290 and 12900 | outcome [6]: inactive | z-score [2, 11]: -0.14 (inactive) | z-score [2, 12]: -0.336 | remaining NAD [3]: 10 nM (inactive) | luciferase signal [7]: 76 AU (inactive) | z-score [4]: 0.24 (inactive)

Cc1ccc(C(=O)Nc2ccc(S(=O)(=O)O)c3cc(S(=O)(=O)O)cc(S(=O)(=O)O)c23)cc1NC(=O)c1cccc(NC(=O)Nc2cccc(C(=O)Nc3cc(C(=O)Nc4ccc(S(=O)(=O)O)c5cc(S(=O)(=O)O)cc(S(=O)(=O)O)c45)ccc3C)c2)c1
outcome [10]: inactive | outcome [1]: inactive | cell count [5, 16]: 10200 and 13600 and 11000 | outcome [6]: inactive | z-score [2, 11]: 0.0857 (inactive) | z-score [2, 12]: -0.401 | remaining NAD [3]: 10 nM (inactive) | luciferase signal [7]: 48 AU (inactive) | z-score [4]: 4.14 (active) and 1.81 (inactive) and 0.955 (inactive)

CC(=O)OC(C)C[N+](C)(C)C (configuration not stated)
fold change [5, 13]: 0.996 (inactive) and 0.9 (inactive) and 0.916 (inactive) | fold change [5, 14]: 1.55 and 1.24 and 1.41 | cell count [5, 15]: 9370 and 9670 and 11300 | cell count [5, 16]: 9400 and 10700 and 12300 | outcome [6]: inactive | z-score [2, 11]: -0.509 (inactive) | z-score [2, 12]: 0.138 | remaining NAD [3]: 10 nM (inactive) | luciferase signal [7]: 104 AU (inactive) | z-score [4]: 0.455 (inactive)

CC(=O)OCC1=C(C(=O)O)N2C(=O)[C@@H](NC(=O)Cc3cccs3)[C@H]2SC1
fold change [5, 13]: 1.04 (inactive) and 0.943 (inactive) and 0.907 (inactive) | fold change [5, 14]: 2.01 and 1.12 and 1.53 | cell count [5, 15]: 10600 and 8990 and 11000 | cell count [5, 16]: 10300 and 9530 and 12100 | outcome [6]: inactive | z-score [2, 11]: -0.988 (inactive) | z-score [2, 12]: -1.16 | remaining NAD [3]: 10 nM (inactive) | luciferase signal [7]: 52 AU (inactive) | z-score [4]: 0.015 (inactive)

C[C@]12C=CC(=O)C=C1CC[C@H]1[C@@H]3C[C@@H](O)[C@](O)(C(=O)CO)[C@@]3(C)C[C@H](O)[C@@]12F
fold change [5, 13]: 0.938 (inactive) and 0.869 (inactive) and 0.939 (inactive) | fold change [5, 14]: 0.943 and 0.955 and 1.2 | cell count [5, 15]: 7680 and 5920 and 7610 | cell count [5, 16]: 8190 and 6810 and 8100 | outcome [6]: inactive | z-score [2, 11]: 0.162 (inactive) and 0.389 (inactive) | z-score [2, 12]: 0.159 and 0.935 | remaining NAD [3]: 10 nM (inactive) | luciferase signal [7]: 36 AU (inactive) | z-score [4]: 2.37 (active) and 0.76 (inactive)

CN(C)CCCN1c2ccccc2Sc2ccc(C(F)(F)F)cc21
fold change [5, 13]: 1.11 (inactive) and 0.899 (inactive) and 0.891 (inactive) | fold change [5, 14]: 0.594 and 1.31 and 3.14 | cell count [5, 15]: 1420 and 7820 and 9630 | cell count [5, 16]: 1280 and 8700 and 10800 | outcome [6]: inactive | z-score [2, 11]: -0.173 (inactive) | z-score [2, 12]: 0.266 | remaining NAD [3]: 10 nM (inactive) | luciferase signal [7]: 64 AU (inactive) | z-score [4]: -1.38 (inactive)

CCCCC(=O)O[C@]1(C(=O)CO)[C@@H](C)C[C@H]2[C@@H]3CCC4=CC(=O)C=C[C@]4(C)[C@@]3(F)[C@@H](O)C[C@@]21C
outcome [10]: inactive | outcome [1]: inactive | remaining NAD [3]: 10 nM (inactive) | luciferase signal [7]: 80 AU (inactive)

CCN(CC)C(C)CN1c2ccccc2Sc2ccccc21 (configuration not stated)
fold change [5, 13]: 1.11 (inactive) and 0.804 (inactive) and 0.894 (inactive) | fold change [5, 14]: 1.02 and 1.63 and 0.788 | cell count [5, 15]: 9230 and 7320 and 9620 | cell count [5, 16]: 8340 and 9100 and 10800 | outcome [6]: inactive | z-score [2, 11]: -0.553 (inactive) | z-score [2, 12]: -0.605 | remaining NAD [3]: 10 nM (inactive) | luciferase signal [7]: 36 AU (inactive) | z-score [4]: -0.44 (inactive)

CN(C)[C@@H]1C(=O)C(C(N)=O)=C(O)[C@@]2(O)C(=O)C3=C(O)c4c(O)ccc(Cl)c4[C@@H](O)[C@H]3C[C@@H]12
fold change [5, 13]: 1 (inactive) and 0.852 (inactive) and 0.887 (inactive) | fold change [5, 14]: 0.853 and 1.42 and 3.05 | cell count [5, 15]: 2520 and 7990 and 10000 | cell count [5, 16]: 2520 and 9380 and 11300 | outcome [6]: inactive | z-score [2, 11]: 0.25 (inactive) | z-score [2, 12]: -1.49 | remaining NAD [3]: 10 nM (inactive) | luciferase signal [7]: 36 AU (inactive) | z-score [4]: 2.89 (active)

NS(=O)(=O)c1cc(C(=O)O)c(NCc2ccco2)cc1Cl
outcome [9]: inactive | z-score [2, 11]: -0.297 (inactive) and -0.16 (inactive) and 0.0353 (inactive) | z-score [2, 12]: 0.703 and -0.228 and 0.451 | remaining NAD [3]: 10 nM (inactive) | luciferase signal [7]: 72 AU (inactive) | z-score [4]: 0.405 (inactive) and 0.415 (inactive)
